Our source for the inhibition, activation and activity values is PubChem BioAssay.

Structures are written as SMILES. This is one part of the list. Activity calls are given as the source filed them.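 The calls were made as follows, unless noted: active = mean inhibition above about 50% in the one-dose retest (limit read from the data); inactive = the rest.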

Assay [1] can be described thus: lowers stimulated NF-kB luciferase signal in Jurkat – cell-based, luminescence, single concentration, T-cell NF-kB inhibitor project, confirmation (AID 435020;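 active = inhibition reaching about 45% at 4 µM in either replicate, limit read from the data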;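 also: plate controls were PMA/ionomycin stimulated DMSO wells for no effect and unstimulated DMSO wells for full effect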). The conditions noted are these: PMA/ionomycin-induced, 16 h, at 4 µM, stronger effect = higher value.
Assay [2] has as its target Sentrin-specific protease 8 (Homo sapiens) (UniProt Q96LD8). Description: human SENP8 peptidase blockers, hit retest – biochemical, luminescence, single concentration, confirmation (AID 488912;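 active = mean inhibition across replicates above about 50%, limit read from the data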). Conditions: Recombinant SENP8, Z-RLRGG-aminoluciferin luminescence, 60 min; at 12.5 µM; stronger effect = higher value.
Assay [3] concerns the target Sentrin-specific protease 6 (Homo sapiens) (UniProt Q9GZR1). In words: inhibition of human SENP6 catalytic domain – biochemical, luminescence, single concentration, confirmation (AID 488915). Conditions: recombinant SENP6, Z-RLRGG-aminoluciferin luminescence; at 12.5 µM; stronger effect = higher value.
The target in assay [4] is Sentrin-specific protease 7 (Homo sapiens) (UniProt Q9BQF6). Description: human SENP7 peptidase blockers, hit retest – biochemical, luminescence, single concentration, confirmation (AID 488917). The conditions noted are these: recombinant SENP7, Z-RLRGG-aminoluciferin luminescence, 40 min; at 12.5 µM; stronger effect = higher value.
Assay [5] concerns the target Caspase-3 (Homo sapiens) (UniProt P42574). Description: human caspase-3 activity blockade, out-of-family – biochemical, single concentration, selectivity assay for SENP inhibitor project, confirmation (AID 488918;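 active = mean inhibition above about 50%, limit read from the data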;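 also: plate controls were enzyme with DMSO for no effect and wells without caspase-3 for full effect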). The conditions noted are these: purified caspase-3, Z-DEVD-aminoluciferin luminescence, 60 min; at 12.5 µM; stronger effect = higher value.
Assay [6] in a line: Ultra-Glo luciferase signal interference – biochemical, single concentration, SENP8 reaction pre-completed, artefact control for SENP inhibitor project, confirmation (AID 488919;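 active = mean inhibition above about 50% when retested at one dose, limit read from the data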;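 also: plate controls were DMSO wells with completed reaction for no effect and substrate without enzyme for full effect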). The conditions noted are these: Pre-incubated SENP8/Z-RLRGG-aminoluciferin, luciferase luminescence interference; at 12.5 µM; stronger effect = higher value.
The nature of assay [7]: PERK-eIF2a-CHOP pathway stimulators, retested – cell-based, CHO-CHOP luciferase reporter, single concentration, confirmation (AID 463112; in the data active = activation above about 33%;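 also: 0% = DMSO wells and 100% = tunicamycin 10 µg/mL wells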). The conditions noted are these: CHO-CHOP cells, CHOP-luciferase reporter luminescence; at 10 µM; stronger effect = higher value; percent of tunicamycin response, DMSO as zero.
A short description of assay [8]: HIF-2a driven luciferase blockers, single dose – luminescence, 786-0 RCC cells, confirmation (AID 651580;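 active = mean inhibition across four replicates of at least 40 percent at the single tested concentration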). Conditions: HIF-2a luciferase reporter luminescence, overnight, at 18.8 µM, stronger effect = higher value. On the technique in general: In a reporter assay the amount or activity of a reporter protein is the signal.
A short description of assay [9]: HIF-1a luciferase reporter signal reduction – MiaPaCa-2 cells, single concentration, counter-screen for HIF-2a inhibitor project, confirmation (AID 651589;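 active = mean inhibition of the reporter signal across four replicates at the single tested dose of 50% or more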). Conditions: MiaPaCa-2 HIF-1a luciferase reporter, desferoxamine, overnight; at 18.8 µM; stronger effect = higher value.
Assay [10] can be described thus: inhibition of PEG-3 promoter luciferase signal – cell-based, HeLa, luciferase reporter, single concentration, confirmation (AID 602417;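 active = at 20 µM dose, 40% or more inhibition averaged across four replicates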). Conditions: HeLa PEG-Prom luciferase reporter, luminescence, overnight; at 20 µM; stronger effect = higher value.
Assay [11] is described as follows: Brca1-Bard1 BiLC signal decrease – luminescence, single concentration, counter-screen for Mdm2/MdmX interaction inhibitor project, confirmation (AID 504668; call rule not given here). Conditions: Brca1/Bard1 bimolecular luciferase complementation counterscreen, at 8 µM, stronger effect = higher value.
In assay [12] the target is PEG-3 (UniProt Q6IN02). In words: inhibition of PEG-3 promoter-driven reporter – cell-based, HeLa, luciferase, CREF/GAPDH counter-screen panel, dose response (AID 624167). Conditions: CREF/GAPDH counter-screens; HeLa PEG-Prom luciferase reporter, overnight, run 1, dose range 1, at 100 µM (top of the series) unless noted. (In general: A counterscreen serves to expose hits that act by an unwanted route or on another target.)

The target of assay [13] is PEG-3 (UniProt Q6IN02). The description is as above. Conditions: CREF/GAPDH counter-screens; HeLa PEG-Prom luciferase reporter, overnight, run 2, dose range 1, at 100 µM (top of the series) unless noted.
Assay [14] deals with Rat fibroblasts (CREF). Described as above. Conditions: CREF/GAPDH counter-screens; run 1, dose range 1, at 100 µM (top of the series).
The subject of assay [15] is Rat fibroblasts (CREF). The assay is described as above. Conditions: CREF/GAPDH counter-screens; run 2, dose range 1, at 100 µM (top of the series).
The target of assay [16] is COP9 signalosome complex subunit 5 (Homo sapiens) (UniProt Q92905). Description: blockers of CSN-driven cullin deneddylation – biochemical, fluorescence polarization, single concentration, SCF-Nedd8OG substrate, confirmation (AID 720654; in the data active = inhibition above about 50%;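 also: 0% = DMSO with enzyme and 100% = no enzyme wells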). The conditions noted are these: Csn5 deneddylation of SCF-Nedd8OG, 90 min, at 16.6 µM, stronger effect = higher value. (In general: In fluorescence polarisation assays a small probe gives low polarisation when free and higher when bound to something large.)

For assay [17], the target named is 72 kDa type IV collagenase (Homo sapiens) (UniProt P08253). In words: human MMP-2 inhibitors, single-point check – biochemical, fluorescence, single concentration, counter-screen for CSN deneddylation inhibitor project, confirmation (AID 720655;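 active = corrected plate-normalized z-score of 5 or more, or -5 or less, or inhibition of 15% or more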;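 also: plate controls were DMSO wells with enzyme for no effect and buffer wells lacking MMP-2 for full effect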). Conditions: recombinant MMP-2, FRET substrate fluorescence, 60 min; at 16.6 µM.
Assay [18] concerns the target Prothrombin (Bos taurus) (UniProt P00735). Description: thrombin cleavage blockers, FP readout – biochemical, fluorescence polarization, single concentration, counter-screen for CSN deneddylation inhibitor project, confirmation (AID 720656;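 active = inhibition at or above a set limit, with a fluorescence interference ratio between 0.5 and a set maximum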). Conditions: bovine thrombin cleavage of Ub4-pepOG, at 16.6 µM, stronger effect = higher value.
In assay [19] the target is Protein Mdm4 (Homo sapiens) + E3 ubiquitin-protein ligase Mdm2 (Homo sapiens) (UniProt O15151+Q00987). Description: human Mdm2/MdmX binding disruption – cell-based, luminescence, single concentration, set 2, confirmation (AID 504601;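 active = mean inhibition of the luminescence signal across two replicates at or above 26 percent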). Conditions: SaOS-2 split-luciferase Mdm2/MdmX complementation, at 8 µM, stronger effect = higher value.
Assay [20] can be described thus: NF-kB reporter suppression in CF airway cells – cell-based, GFP fluorescence, single concentration, confirmation (AID 602472; in the data active = inhibition above about 40%;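 also: stimulus PAF is a Pseudomonas aeruginosa filtrate and not platelet activating factor; plate controls were DMSO wells with stimulus for no effect and unstimulated DMSO wells for full effect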). The conditions noted are these: KKLEB CF airway cells, PAF-induced NF-kB-GFP fluorescence, overnight; at 5 µM; stronger effect = higher value.
A short description of assay [21]: NFkB reporter suppression in cystic fibrosis bronchial cells – cell-based, uHTS hits, panel, cytotoxicity readout, dose response (AID 624344). Conditions: CF bronchial epithelial cells, PAF-induced NFkB reporter inhibition, with PAF, run 1; at 79 µM (top of the series) unless noted.
Test in assay [22]: as above
The conditions noted are these: CF bronchial epithelial cells, PAF-induced NFkB reporter inhibition, with PAF, run 2; at 79 µM (top of the series) unless noted.

Assay [23] deals with Tumor necrosis factor receptor superfamily member 10B (Homo sapiens) (UniProt O14763). Description: viability loss of caspase-8 NB7 cells with TRAIL – with/without TRAIL, luminescence panel, confirmation (AID 651596; in the data active = activity above about 50%). The conditions noted are these: NB7 neuroblastoma + caspase-8, TRAIL sensitization, NB7 Caspase-8, with TRAIL, mean of runs, at 10 µM, stronger effect = higher value.
Test in assay [24]: as above
The conditions noted are these: NB7 neuroblastoma + caspase-8, without TRAIL, NB7 Caspase-8, without TRAIL, mean of runs, at 10 µM.

Sentrin-specific protease 8 (Homo sapiens), sequence (Q96LD8 whole entry, looked up, the tested form may be a part): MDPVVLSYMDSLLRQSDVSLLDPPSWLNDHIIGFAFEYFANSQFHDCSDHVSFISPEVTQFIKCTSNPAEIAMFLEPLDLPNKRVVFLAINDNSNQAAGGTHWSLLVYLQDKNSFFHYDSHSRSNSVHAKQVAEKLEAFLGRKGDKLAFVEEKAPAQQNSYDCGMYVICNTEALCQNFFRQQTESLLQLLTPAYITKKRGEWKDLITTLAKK
Sentrin-specific protease 7 (Homo sapiens), sequence (Q9BQF6 706-1050 limits assumed): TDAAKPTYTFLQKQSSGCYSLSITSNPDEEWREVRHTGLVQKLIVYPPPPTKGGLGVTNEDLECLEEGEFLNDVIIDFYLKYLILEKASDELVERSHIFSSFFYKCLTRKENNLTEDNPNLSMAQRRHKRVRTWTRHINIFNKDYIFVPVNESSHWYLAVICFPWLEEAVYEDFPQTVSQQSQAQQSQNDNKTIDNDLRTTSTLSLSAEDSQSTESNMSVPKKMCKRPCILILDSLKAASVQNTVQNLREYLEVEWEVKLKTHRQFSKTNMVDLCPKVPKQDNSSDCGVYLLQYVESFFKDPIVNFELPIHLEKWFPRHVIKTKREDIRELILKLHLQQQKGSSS
Caspase-3 (Homo sapiens), sequence (P42574 28-227 limits assumed): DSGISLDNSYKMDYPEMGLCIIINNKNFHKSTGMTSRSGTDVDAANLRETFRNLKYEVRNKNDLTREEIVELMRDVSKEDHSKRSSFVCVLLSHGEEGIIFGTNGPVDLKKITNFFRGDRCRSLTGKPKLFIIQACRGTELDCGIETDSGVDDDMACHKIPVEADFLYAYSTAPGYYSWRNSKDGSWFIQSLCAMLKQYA
Sentrin-specific protease 6 (Homo sapiens), sequence (Q9GZR1 628-1112 limits assumed): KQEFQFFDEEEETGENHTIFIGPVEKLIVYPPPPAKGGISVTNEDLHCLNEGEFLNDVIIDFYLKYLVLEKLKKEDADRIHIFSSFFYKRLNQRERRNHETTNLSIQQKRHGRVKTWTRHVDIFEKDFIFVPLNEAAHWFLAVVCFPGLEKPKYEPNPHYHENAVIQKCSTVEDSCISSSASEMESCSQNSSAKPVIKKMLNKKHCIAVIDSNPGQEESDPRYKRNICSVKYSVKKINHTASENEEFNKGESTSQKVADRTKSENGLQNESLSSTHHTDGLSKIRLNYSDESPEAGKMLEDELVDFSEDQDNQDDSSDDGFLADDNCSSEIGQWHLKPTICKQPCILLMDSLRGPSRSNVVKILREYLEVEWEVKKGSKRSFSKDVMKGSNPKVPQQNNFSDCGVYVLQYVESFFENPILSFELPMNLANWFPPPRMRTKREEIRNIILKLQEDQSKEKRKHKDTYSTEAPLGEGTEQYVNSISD
PEG-3, sequence (Q6IN02 whole entry, looked up): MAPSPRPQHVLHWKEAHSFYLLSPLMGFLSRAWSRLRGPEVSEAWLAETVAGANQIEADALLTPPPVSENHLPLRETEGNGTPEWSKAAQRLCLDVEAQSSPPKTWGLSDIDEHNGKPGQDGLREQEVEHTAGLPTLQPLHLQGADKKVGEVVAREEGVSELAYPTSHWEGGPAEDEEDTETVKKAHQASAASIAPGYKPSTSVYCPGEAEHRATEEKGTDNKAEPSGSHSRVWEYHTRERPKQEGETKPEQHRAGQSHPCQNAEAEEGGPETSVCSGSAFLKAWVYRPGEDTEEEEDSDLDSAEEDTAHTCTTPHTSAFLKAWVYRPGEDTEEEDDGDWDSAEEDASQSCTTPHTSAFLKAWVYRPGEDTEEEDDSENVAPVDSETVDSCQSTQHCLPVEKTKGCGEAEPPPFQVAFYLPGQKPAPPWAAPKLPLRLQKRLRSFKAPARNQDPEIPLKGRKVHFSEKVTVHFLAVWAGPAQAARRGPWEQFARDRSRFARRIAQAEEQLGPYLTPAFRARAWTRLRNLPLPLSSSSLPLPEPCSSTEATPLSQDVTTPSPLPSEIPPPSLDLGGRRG
Tumor necrosis factor receptor superfamily member 10B (Homo sapiens), sequence (O14763 whole entry, looked up): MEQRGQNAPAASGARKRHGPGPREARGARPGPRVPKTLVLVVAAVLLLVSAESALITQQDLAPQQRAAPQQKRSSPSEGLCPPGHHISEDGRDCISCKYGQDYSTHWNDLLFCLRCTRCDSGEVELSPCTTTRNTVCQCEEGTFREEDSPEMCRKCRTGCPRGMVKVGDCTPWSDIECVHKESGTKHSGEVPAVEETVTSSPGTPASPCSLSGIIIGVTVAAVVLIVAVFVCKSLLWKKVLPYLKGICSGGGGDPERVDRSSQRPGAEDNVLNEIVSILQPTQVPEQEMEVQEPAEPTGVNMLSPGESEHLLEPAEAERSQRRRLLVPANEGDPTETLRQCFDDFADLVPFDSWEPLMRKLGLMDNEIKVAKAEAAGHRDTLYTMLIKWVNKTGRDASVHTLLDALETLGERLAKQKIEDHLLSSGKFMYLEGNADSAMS
Protein Mdm4 (Homo sapiens) + E3 ubiquitin-protein ligase Mdm2 (Homo sapiens), sequence (O15151 whole entry, looked up): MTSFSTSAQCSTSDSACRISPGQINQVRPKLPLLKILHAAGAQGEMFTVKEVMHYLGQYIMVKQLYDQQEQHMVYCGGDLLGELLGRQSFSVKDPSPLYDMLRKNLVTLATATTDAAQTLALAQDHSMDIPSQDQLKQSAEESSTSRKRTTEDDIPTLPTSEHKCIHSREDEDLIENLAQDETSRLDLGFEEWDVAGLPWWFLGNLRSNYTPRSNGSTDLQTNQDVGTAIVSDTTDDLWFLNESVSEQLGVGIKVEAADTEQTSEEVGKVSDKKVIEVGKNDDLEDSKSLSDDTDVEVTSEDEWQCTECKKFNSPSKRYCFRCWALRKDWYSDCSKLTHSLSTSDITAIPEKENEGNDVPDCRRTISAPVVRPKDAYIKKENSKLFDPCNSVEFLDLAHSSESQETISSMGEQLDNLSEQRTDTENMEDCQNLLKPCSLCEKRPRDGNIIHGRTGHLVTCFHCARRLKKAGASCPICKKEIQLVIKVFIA
Protein Mdm4 (Homo sapiens) + E3 ubiquitin-protein ligase Mdm2 (Homo sapiens), sequence (Q00987 whole entry, looked up): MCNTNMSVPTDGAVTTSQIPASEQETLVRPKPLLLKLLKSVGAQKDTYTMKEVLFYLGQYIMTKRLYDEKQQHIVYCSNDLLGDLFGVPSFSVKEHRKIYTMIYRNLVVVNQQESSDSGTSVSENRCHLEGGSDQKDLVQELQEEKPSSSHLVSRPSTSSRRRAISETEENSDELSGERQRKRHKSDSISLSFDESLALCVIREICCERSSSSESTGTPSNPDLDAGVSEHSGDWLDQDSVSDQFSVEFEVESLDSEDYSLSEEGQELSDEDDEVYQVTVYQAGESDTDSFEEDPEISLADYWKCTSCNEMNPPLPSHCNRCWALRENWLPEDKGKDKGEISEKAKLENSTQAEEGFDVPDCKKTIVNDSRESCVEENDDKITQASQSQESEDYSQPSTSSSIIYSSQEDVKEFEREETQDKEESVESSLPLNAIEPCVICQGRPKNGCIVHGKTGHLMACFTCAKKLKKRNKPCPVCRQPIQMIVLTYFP
COP9 signalosome complex subunit 5 (Homo sapiens), sequence (Q92905 whole entry, looked up, one chain of several): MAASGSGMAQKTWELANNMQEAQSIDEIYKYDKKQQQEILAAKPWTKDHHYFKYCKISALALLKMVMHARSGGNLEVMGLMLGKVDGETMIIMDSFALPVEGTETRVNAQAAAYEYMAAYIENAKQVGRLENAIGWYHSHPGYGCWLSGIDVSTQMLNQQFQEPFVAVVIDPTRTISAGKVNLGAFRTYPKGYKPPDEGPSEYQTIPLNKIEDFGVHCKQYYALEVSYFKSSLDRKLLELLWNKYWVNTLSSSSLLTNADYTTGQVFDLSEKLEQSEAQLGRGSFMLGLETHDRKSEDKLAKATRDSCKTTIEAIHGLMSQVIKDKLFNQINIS
72 kDa type IV collagenase (Homo sapiens), sequence (P08253 whole entry, looked up): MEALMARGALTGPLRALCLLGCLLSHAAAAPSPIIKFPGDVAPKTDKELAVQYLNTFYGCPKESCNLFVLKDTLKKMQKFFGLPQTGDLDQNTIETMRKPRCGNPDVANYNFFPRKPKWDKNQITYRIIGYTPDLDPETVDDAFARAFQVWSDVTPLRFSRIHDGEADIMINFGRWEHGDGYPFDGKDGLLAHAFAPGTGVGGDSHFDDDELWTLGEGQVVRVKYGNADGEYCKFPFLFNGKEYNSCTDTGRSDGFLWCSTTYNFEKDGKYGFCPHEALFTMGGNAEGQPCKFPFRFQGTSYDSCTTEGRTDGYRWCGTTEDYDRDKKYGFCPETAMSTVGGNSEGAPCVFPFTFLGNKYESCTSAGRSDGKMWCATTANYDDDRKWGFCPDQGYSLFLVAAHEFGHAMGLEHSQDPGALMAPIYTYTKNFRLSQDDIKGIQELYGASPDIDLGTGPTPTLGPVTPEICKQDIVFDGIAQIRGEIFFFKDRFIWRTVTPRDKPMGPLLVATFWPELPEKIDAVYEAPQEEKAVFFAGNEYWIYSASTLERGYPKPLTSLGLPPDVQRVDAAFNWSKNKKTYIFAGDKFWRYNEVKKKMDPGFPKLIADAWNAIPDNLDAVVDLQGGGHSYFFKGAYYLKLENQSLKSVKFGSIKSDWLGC
Prothrombin (Bos taurus), sequence (P00735 whole entry, looked up): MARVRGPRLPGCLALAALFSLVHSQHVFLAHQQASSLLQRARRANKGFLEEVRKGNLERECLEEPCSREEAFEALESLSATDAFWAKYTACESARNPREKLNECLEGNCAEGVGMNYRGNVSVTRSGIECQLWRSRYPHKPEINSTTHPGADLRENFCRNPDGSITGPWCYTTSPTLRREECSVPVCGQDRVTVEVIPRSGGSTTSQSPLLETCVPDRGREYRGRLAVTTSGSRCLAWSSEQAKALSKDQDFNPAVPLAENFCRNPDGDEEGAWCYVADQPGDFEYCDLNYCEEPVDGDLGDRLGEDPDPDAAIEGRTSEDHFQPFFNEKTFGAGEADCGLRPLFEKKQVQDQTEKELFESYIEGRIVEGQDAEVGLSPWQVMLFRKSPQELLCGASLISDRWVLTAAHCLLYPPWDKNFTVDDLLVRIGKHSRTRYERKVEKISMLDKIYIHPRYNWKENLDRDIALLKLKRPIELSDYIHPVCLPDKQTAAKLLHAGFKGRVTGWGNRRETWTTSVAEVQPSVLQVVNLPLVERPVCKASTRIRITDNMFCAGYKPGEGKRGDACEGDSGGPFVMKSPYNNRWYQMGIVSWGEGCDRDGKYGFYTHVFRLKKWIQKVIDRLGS

For orientation: inhibition means the change of the read-out against control, counted positive when it falls. With `CCCOc1ccc(C(=O)NCCc2ccccc2)cc1`, the inhibition in assay [1] is -82% (inactive); in assay [2] it was 13.2% (inactive); in [3] it was 62% (active); in [4], 88.3% (active); in [5] it was 78% (active); in [6] it was -5.4% (inactive).

In the case of `COc1ccc(-n2nnnc2-c2nc3ccccc3s2)cc1`, the inhibition in assay [1] is -67.2% (inactive); in [2] it was 17.5% (inactive); in assay [3], 26.7% (inactive); in assay [4], 4.7% (inactive); in assay [5], 35.5% (inactive); in [6], 1.6% (inactive).

With `COc1cc(SC)ccc1C(=O)NCCOc1ccccc1Cl`, the inhibition in [1] was -81.7% (inactive).

In the case of `O=[N+]([O-])c1ccc2oc(-c3cccc(O)c3)nc2c1`, the inhibition in assay [1] is -113% (inactive); in [2], 90.4% (active); in assay [3] it was 90.4% (active); in [4] it was 99% (active); in [5] it was 85.8% (active); in assay [6] it was 84.4% (active).

In the case of `O=c1cc(-c2ccccc2)[nH]c2cc(F)ccc12`, in assay [1], the inhibition was 46% (inactive).

Take `CC(C)CC(=O)N/C(N)=N/c1nc2ccccc2s1`: the inhibition in assay [1] is -131% (inactive).

Take `Cc1nc(NC(=O)c2ccc3c(c2)OCCO3)ccc1Br`: the inhibition was -134% (inactive) in assay [1]; 82.6% (active) in assay [2]; 80.5% (active) in [3]; 96.2% (active) in assay [4]; 74% (active) in assay [5]; 64.5% (active) in [6].

For the molecule `CCCc1cc(C(=O)Nc2ccc(Cl)cn2)cs1`, the inhibition is -104% (inactive) in assay [1]; 73.5% (active) in assay [2]; 79.2% (active) in [3]; 92.2% (active) in assay [4]; 66.8% (active) in assay [5]; 59.1% (active) in [6].

On to `COc1ccc(Nc2nc(-c3ccccc3)cs2)cc1`, for which the inhibition was -140% (inactive) in assay [1]; 49.3% (inactive) in assay [2]; 89.6% (active) in [3]; 100% (active) in assay [4]; 83.7% (active) in [5]; 53.8% (active) in [6].

`CCn1c(/C=C/c2ccc([N+](=O)[O-])o2)nc2ccccc2c1=O`: the inhibition in assay [1] is 23.7% (inactive); in assay [8], -36.9% (inactive); in [9], 105% (active). In addition, the activation in [7] was 14.3% (inactive).

For `Cc1ccc(OCc2nc3ccccc3n2C)cc1`, the inhibition in [1] was -91.5% (inactive); in [2], 8.9% (inactive); in assay [3], 54.5% (active); in [4], 79% (active); in assay [5] it was 68% (active); in assay [6] it was 18.5% (inactive).

Regarding `Clc1ccc2nc(CSc3ccccc3)cn2c1`, the inhibition in assay [1] was -58.5% (inactive); in assay [2] it was 53.7% (active); in [3] it was 55.6% (active); in assay [4], 86.6% (active); in assay [5], 68.9% (active); in assay [6] it was 70.8% (active).

For `Oc1ccc(/C=N/Nc2ccc(C(F)(F)F)cn2)cc1O`, in assay [1], the inhibition was -7.8% (inactive). Moreover, the activation in assay [7] was 68.9% (active).

As for `O=C(Nc1ccc2sc3ccccc3c(=O)c2c1)c1ccccc1Cl`, the inhibition is -104% (inactive) in assay [1]; 6.3% (inactive) in [2]; 0% (inactive) in assay [3]; 13.5% (inactive) in assay [4]; 24.3% (inactive) in assay [5]; 4.3% (inactive) in [6].

In the case of `CC(=O)Nc1cccc(-c2csc(Nc3cccc(C)n3)n2)c1`, the inhibition in assay [1] was -67.1% (inactive); in assay [2] it was 6.1% (inactive); in assay [3], 93.9% (active); in [4], 102% (active); in assay [5] it was 75.7% (active); in assay [6], 94.2% (active).

In the case of `COc1ccc(CC(=O)Nc2nc(-c3ccc(F)c(F)c3)cs2)cc1OC`, in assay [1], the inhibition is 58.5% (active).

Consider `CCc1ccc2oc(-c3ccc(N)cc3)nc2c1`, for which the inhibition in [1] was -126% (inactive); in assay [2] it was 94.5% (active); in [3], 94.8% (active); in [4] it was 100% (active); in assay [5] it was 84.1% (active); in assay [6] it was 94.5% (active).

For the molecule `Cc1ccc(N2CCN(c3ccc([N+](=O)[O-])cn3)CC2)c(C)c1`, in assay [1], the inhibition is 15.2% (inactive).

`COc1cc(NS(=O)(=O)c2ccc3ccccc3c2)c2ncccc2c1`: the inhibition in [1] is 2.5% (inactive); in [10], 43% (active). Besides, in assay [7], the activation is 689% (active).

On to `O=C(Nc1ccccc1)Nc1nc2ccccc2s1`, for which the inhibition in assay [1] is -117% (inactive); in [2], 17.8% (inactive); in assay [3], 29% (inactive); in [4] it was 25.6% (inactive); in [5], 44.9% (inactive); in assay [6], 22.6% (inactive).

`COc1ccc(Nc2ncnc3ccc(Br)cc23)c(OC)c1`: the inhibition was 88.2% (active) in [1]; 24.3% (active) in assay [11]; 87.9% (active) in [10]; 91.3% (active) in assay [8]; 102% (active) in assay [9]; 88.3% in assay [12]. The values for the inhibition in assay [13], in [14] and in [15] were 91.8%, 44.4% and 38.7%, respectively.

For the molecule `CCN1/C(=C\c2ccc3ccccc3[n+]2CC)Sc2cc(C)ccc21`, the inhibition in assay [1] was 67.4% (active); in [11], 25% (active); in [16], 24% (inactive); in [17], -3.14% (inactive); in assay [18] it was 43.3% (inactive).

Consider `COc1ccccc1-n1nnnc1S(=O)(=O)Cc1ccc(Cl)cc1`, for which the inhibition in [1] was 26.5% (inactive); in [19], 103% (active); in assay [20], 99.1% (active); in assay [8], 70.5% (active); in assay [9], 102% (active); in assay [21], 110%. The inhibition in assay [22] was 104%.

Regarding `O=C1CC(c2cccc(Cl)c2)CC(O)=C1C=Nc1ccccc1` (configuration not stated), the activation in [7] was 70.8% (active).

As for `Cc1c(NC(=O)CSc2cccc3cccnc23)c(=O)n(-c2ccccc2)n1C`, the activation in [7] is 123% (active).

As to `c1ccc2[nH]c(-c3nc4ccccc4[nH]3)nc2c1`, the inhibition in assay [1] was -90% (inactive); in assay [2] it was -14.2% (inactive); in [3], 42.7% (inactive); in [4], 77.8% (active); in assay [5], 77.3% (active); in assay [6], 50.8% (active). The activity was 80.2% in assay [23] and 77.8% in [24].
